Data reported in PubChem BioAssay (NCI).
This is part of a sample that, as a whole, favours compounds with a hit. Of some 79,000 tested, about 15% had one in any assay. Active and inactive are the calls of the source. Cut-off read from the data, not from the text of the source: active = growth inhibition above about 70%; inactive = the rest.

Legend:
[1] = NCI Yeast Anticancer Drug Screen. Data for the mec2-1 strain (AID 157); conditions: S. cerevisiae mec2-1 strain, stronger effect = higher value
Outline: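 Strain: mec2-1 (DNA repair/cell cycle alteration). Compound exposure, then growth measured; inhibition expressed relative to vehicle.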

[2] = NCI Yeast Anticancer Drug Screen. Data for the rad14 strain (AID 159);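 note: 0% = growth of vehicle-treated control cultures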; conditions: S. cerevisiae rad14 strain growth inhibition, stronger effect = higher value
Outline: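 Compound-treated yeast with a defined DNA-repair lesion; growth inhibition normalised to vehicle-treated cultures.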

[3] = NCI Yeast Anticancer Drug Screen. Data for the CLN2oe strain (AID 163);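 note: 0% = growth of vehicle-only control cultures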; conditions: S. cerevisiae CLN2oe strain, stronger effect = higher value
Outline: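 Growth of a genetically modified yeast strain is measured after compound exposure and compared with cultures given vehicle alone.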

[4] = NCI Yeast Anticancer Drug Screen. Data for the cln2 rad14 strain (AID 165);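 note: 0% = growth equal to vehicle treated cultures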; conditions: S. cerevisiae cln2 rad14 strain, stronger effect = higher value
Outline: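 Compounds are applied to the cln2 rad14 yeast strain, and growth is then compared with that of vehicle-treated cultures to give inhibition.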

[5] = NCI Yeast Anticancer Drug Screen. Data for the bub3 strain (AID 167); conditions: S. cerevisiae bub3 mutant strain, stronger effect = higher value
Outline: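 Growth of a checkpoint-deficient yeast mutant is measured after compound exposure. Values represent inhibition relative to vehicle.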

[6] = NCI Yeast Anticancer Drug Screen. Data for the wt2 strain (AID 169);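 note: 0% = growth of vehicle-treated yeast cultures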; conditions: S. cerevisiae wt2 strain growth inhibition, stronger effect = higher value
Outline: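 This strain belongs to a panel of yeast strains with defined genetic alterations in DNA damage repair or cell cycle control. Compounds are applied, and growth inhibition is measured against vehicle-treated cultures.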

[7] = NCI Yeast Anticancer Drug Screen. Data for the mlh1 strain (AID 171);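 note: 0% = growth of vehicle-treated control cultures of the same strain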; conditions: S. cerevisiae mlh1 strain growth inhibition, stronger effect = higher value
Outline: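 Growth of the mutant yeast strain after compound exposure, expressed as inhibition relative to vehicle-only controls.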

[8] = NCI Yeast Anticancer Drug Screen. Data for the sgs1 strain (AID 173);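 note: 0% = growth of vehicle-only control cultures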; conditions: S. cerevisiae sgs1 mutant, stronger effect = higher value
Outline: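 Growth of a yeast strain bearing a defined genetic alteration is measured after compound treatment. Inhibition is expressed relative to vehicle-only controls.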

[9] = NCI Yeast Anticancer Drug Screen. Data for the mlh1 rad18 strain (AID 175); conditions: S. cerevisiae mlh1 rad18 strain growth inhibition, stronger effect = higher value
Outline: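 Read-out is yeast growth inhibition, calculated against vehicle-only controls. The compound was applied to a strain engineered with DNA damage repair alterations.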

[10] = NCI Yeast Anticancer Drug Screen. Data for the rad18 strain (AID 177); conditions: S. cerevisiae rad18 mutant growth inhibition, stronger effect = higher value
Outline: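 Growth of the mutant yeast strain after compound exposure, normalised to vehicle-only cultures.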

[11] = NCI Yeast Anticancer Drug Screen. Data for the rad52 strain (AID 147);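 note: 0% = growth of vehicle-treated control cultures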; conditions: S. cerevisiae rad52 mutant growth inhibition, stronger effect = higher value
Outline: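 Compounds are applied to a genetically defined yeast strain lacking normal DNA damage repair, and inhibition of growth is expressed relative to cultures given vehicle only.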

[12] = NCI Yeast Anticancer Drug Screen. Data for the wt1 strain (AID 149);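 note: 0% = growth of vehicle-treated wt1 cultures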; conditions: S. cerevisiae wt1 strain (SPY 50644) growth inhibition, stronger effect = higher value
Outline: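 Readout: yeast growth inhibition, normalised to vehicle controls, in the wt1 strain exposed to test compounds.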

[13] = NCI Yeast Anticancer Drug Screen. Data for the rad50EPP+ strain (AID 151);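 note: 0% = growth of vehicle-treated control cultures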; conditions: S. cerevisiae rad50 mutant strain, stronger effect = higher value
Outline: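 Compounds were applied to the rad50EPP+ yeast strain, which bears a defined DNA repair alteration, and growth inhibition was determined relative to vehicle-treated cultures.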

[14] = NCI Yeast Anticancer Drug Screen. Data for the mgt1 strain (AID 153); conditions: S. cerevisiae mgt1 mutant growth inhibition, stronger effect = higher value
Outline: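 Strain: mgt1 yeast, one of a set carrying defined DNA damage repair or cell cycle control alterations. Compound-treated growth compared with vehicle.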

[15] = NCI Yeast Anticancer Drug Screen. Data for the rad50 strain (AID 155);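 note: 0% = growth of vehicle-only cultures of the same strain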; conditions: S. cerevisiae rad50 strain growth inhibition, stronger effect = higher value
Outline: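 Compounds were tested on a yeast strain with an engineered DNA damage repair alteration; the reported value is growth inhibition normalised to vehicle treatment.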

[16] = NCI Yeast Anticancer Drug Screen. Data for the sgs1 mgt1 strain (AID 161);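 note: 0% = growth of cultures given vehicle only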; conditions: S. cerevisiae sgs1 mgt1 strain, stronger effect = higher value
Outline: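 Mutant yeast exposed to compound; growth scored against vehicle-only wells.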

[17] = at 5.0 µM (retest, dose inferred, filed as 0.5)
[18] = at 50.0 µM (retest, dose inferred, filed as 5.0)

Measured: growth inhibition

O=C(Cc1csc2[n+]1C(=O)/C(=C/c1ccc(Cl)cc1)S2)Nc1ccccc1
active: [1]; [18] 99% | [1]; at 50.0 µM 98.8% | [4]; [18] 98% | [4]; at 50.0 µM 98.5% | [5]; [17] 97% | [5]; [18] 99% | [5]; at 50.0 µM 98.8% | [6]; at 100.0 µM 82% | [7]; at 100.0 µM 75% | [8]; at 33.0 µM 72% | [8]; at 100.0 µM 89% | [9]; [18] 98% | [9]; at 50.0 µM 98.3%
inactive: [1]; [17] 25% | [1]; at 11.0 µM 13% | [1]; at 33.0 µM 39% | [1]; at 100.0 µM 62% | [2]; at 1.2 µM 0% | [2]; at 3.7 µM 4% | [2]; at 11.0 µM 10% | [2]; at 33.0 µM 33% | [2]; at 100.0 µM 69% | [3]; at 1.2 µM -6% | [3]; at 3.7 µM -14% | [3]; at 11.0 µM -12% | [3]; at 33.0 µM 8% | [3]; at 100.0 µM 47% | [4]; [17] 42% | [5]; at 1.2 µM -8% | [5]; at 3.7 µM -8% | [5]; at 11.0 µM -7% | [5]; at 33.0 µM 11% | [5]; at 100.0 µM 12% | [6]; at 1.2 µM -3% | [6]; at 3.7 µM -3% | [6]; at 11.0 µM 7% | [6]; at 33.0 µM 60% | [7]; at 1.2 µM -1% | [7]; at 3.7 µM 1% | [7]; at 11.0 µM 8% | [7]; at 33.0 µM 52% | [8]; at 1.2 µM 2% | [8]; at 3.7 µM 11% | [8]; at 11.0 µM 32% | [9]; [17] 20% | [10]; at 1.2 µM 0% | [10]; at 3.7 µM 5% | [10]; at 11.0 µM 21% | [10]; at 33.0 µM 56% | [10]; at 100.0 µM 69%

CC1(C)C(=O)OC(n2cc(F)c(=O)[nH]c2=O)C1=O (stereo not drawn)
active: [15]; [18] 74% | [16]; [18] 80%
inactive: [11]; at 1.2 µM -32% | [11]; at 3.7 µM -22% | [11]; at 11.0 µM -27% | [11]; at 33.0 µM -8% | [11]; at 100.0 µM 26% | [12]; at 1.2 µM -39% | [12]; at 3.7 µM -43% | [12]; at 11.0 µM -18% | [12]; at 33.0 µM -36% | [12]; at 100.0 µM 1% | [13]; at 1.2 µM -30% | [13]; at 3.7 µM -29% | [13]; at 11.0 µM -7% | [13]; at 33.0 µM 21% | [13]; at 100.0 µM 56% | [14]; at 1.2 µM 19% | [14]; at 3.7 µM 32% | [14]; at 11.0 µM 34% | [14]; at 33.0 µM 49% | [14]; at 100.0 µM 67% | [15]; at 1.2 µM -11% | [15]; at 3.7 µM -10% | [15]; [17] 25% | [15]; at 11.0 µM 3% | [15]; at 33.0 µM 17% | [15]; at 50.0 µM 6.6% | [15]; at 100.0 µM 37% | [1]; at 1.2 µM -31% | [1]; at 3.7 µM -5% | [1]; [17] 1% | [1]; at 11.0 µM -11% | [1]; at 33.0 µM 9% | [1]; [18] 34% | [1]; at 50.0 µM 2.95% | [1]; at 100.0 µM 60% | [2]; at 1.2 µM -36% | [2]; at 3.7 µM -37% | [2]; at 11.0 µM -18% | [2]; at 33.0 µM -15% | [2]; at 100.0 µM -8% | [16]; [17] 36% | [16]; at 50.0 µM 30% | [4]; [17] 27% | [4]; [18] 45% | [4]; at 50.0 µM 56.8% | [5]; at 1.2 µM 19% | [5]; at 3.7 µM 21% | [5]; [17] 45% | [5]; at 11.0 µM 19% | [5]; at 33.0 µM 37% | [5]; [18] 62% | [5]; at 50.0 µM 27.1% | [5]; at 100.0 µM 39% | [6]; at 1.2 µM 5% | [6]; at 3.7 µM 20% | [6]; at 11.0 µM 17% | [6]; at 33.0 µM 43% | [6]; at 100.0 µM 51% | [7]; at 1.2 µM -14% | [7]; at 3.7 µM -15% | [7]; at 11.0 µM -2% | [7]; at 33.0 µM 19% | [7]; at 100.0 µM 49% | [8]; at 1.2 µM -17% | [8]; at 3.7 µM -13% | [8]; at 11.0 µM -2% | [8]; at 33.0 µM 45% | [8]; at 100.0 µM 67% | [9]; [17] 13% | [9]; [18] 48% | [9]; at 50.0 µM 15.7% | [10]; at 1.2 µM 4% | [10]; at 3.7 µM 8% | [10]; at 11.0 µM 8% | [10]; at 33.0 µM 21% | [10]; at 100.0 µM 28%

Clc1ccc(SC(/C=C/NNC2=NC(c3ccccc3)C(c3ccccc3)=NN2)c2ccccc2)cc1 (stereo not drawn)
active: [11]; at 100.0 µM 83% | [14]; at 100.0 µM 85% | [15]; at 50.0 µM 71.3% | [15]; at 100.0 µM 82% | [1]; at 100.0 µM 85% | [2]; at 100.0 µM 91% | [3]; at 100.0 µM 80% | [4]; at 50.0 µM 70% | [5]; at 100.0 µM 84% | [6]; at 100.0 µM 86% | [8]; at 100.0 µM 87%
inactive: [11]; at 1.2 µM 0% | [11]; at 3.7 µM 6% | [11]; at 11.0 µM 11% | [11]; at 33.0 µM 19% | [12]; at 1.2 µM 0% | [12]; at 3.7 µM -1% | [12]; at 11.0 µM -2% | [12]; at 33.0 µM -1% | [12]; at 100.0 µM 51% | [13]; at 1.2 µM 2% | [13]; at 3.7 µM 12% | [13]; at 11.0 µM 7% | [13]; at 33.0 µM 6% | [13]; at 100.0 µM 0% | [14]; at 1.2 µM -5% | [14]; at 3.7 µM 8% | [14]; at 11.0 µM -11% | [14]; at 33.0 µM 8% | [15]; at 1.2 µM 4% | [15]; at 3.7 µM 14% | [15]; [17] 48% | [15]; at 11.0 µM 14% | [15]; at 33.0 µM 47% | [15]; [18] 48% | [1]; at 1.2 µM -1% | [1]; at 3.7 µM 2% | [1]; [17] 0% | [1]; at 11.0 µM 2% | [1]; at 33.0 µM 8% | [1]; [18] 0% | [1]; at 50.0 µM 18.6% | [2]; at 1.2 µM 1% | [2]; at 3.7 µM 6% | [2]; at 11.0 µM 2% | [2]; at 33.0 µM 50% | [3]; at 1.2 µM -9% | [3]; at 3.7 µM 0% | [3]; at 11.0 µM -4% | [3]; at 33.0 µM 1% | [4]; [17] 7% | [4]; [18] 7% | [5]; at 1.2 µM -1% | [5]; at 3.7 µM -1% | [5]; [17] 5% | [5]; at 11.0 µM 0% | [5]; at 33.0 µM 37% | [5]; [18] 5% | [5]; at 50.0 µM 60.9% | [6]; at 1.2 µM 0% | [6]; at 3.7 µM 2% | [6]; at 11.0 µM 2% | [6]; at 33.0 µM 29% | [8]; at 1.2 µM 1% | [8]; at 3.7 µM 3% | [8]; at 11.0 µM 4% | [8]; at 33.0 µM 33% | [9]; [17] 0% | [9]; [18] 0% | [9]; at 50.0 µM 58.4%
